# Where “and” joins values, the source holds several entries; their conditions need not be identical. Identical values can stand only once. Calls of active or inactive are those of the source. Cut-off read from the data, not from the text of the source, unless noted: active = parasite load remaining mostly below about 12% (no sharp cut-off); inactive = mostly above about 10%.
# Test: enhancers of glutamate uptake in motor neurons, MN-1 cell line (AID 1612);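 note: 0% = mean of DMSO vehicle wells on each plate; positive means more glutamate uptake than control and negative means less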
# Details: MN-1 motor neuron cells, stronger effect = higher value
row,SMILES,glutamate uptake change [%]
1,C=CC[C@@H]1/C=C(\C)C[C@H](C)C[C@H](OC)[C@H]2O[C@@](O)(C(=O)C(=O)N3CCCC[C@H]3C(=O)O[C@H](/C(C)=C/[C@@H]3CC[C@@H](O)[C@H](OC)C3)[C@H](C)[C@@H](O)CC1=O)[C@H](C)C[C@@H]2OC,0
2,OC(c1cc(C(F)(F)F)nc2c(C(F)(F)F)cccc12)C1CCCCN1 (stereo not given),-3.13
3,COc1ccc(C2Sc3ccccc3N(CCN(C)C)C(=O)C2OC(C)=O)cc1 (stereo not given),4.81

# Test: suppressors of polyglutamine aggregation in yeast, 75Q-TubH (AID 1616)
# Details: S. cerevisiae 75Q-TubH polyglutamine aggregation suppression; stronger effect = higher value
row,SMILES,aggregation suppression score
1,C=CC[C@@H]1/C=C(\C)C[C@H](C)C[C@H](OC)[C@H]2O[C@@](O)(C(=O)C(=O)N3CCCC[C@H]3C(=O)O[C@H](/C(C)=C/[C@@H]3CC[C@@H](O)[C@H](OC)C3)[C@H](C)[C@@H](O)CC1=O)[C@H](C)C[C@@H]2OC,0.207
2,OC(c1cc(C(F)(F)F)nc2c(C(F)(F)F)cccc12)C1CCCCN1 (stereo not given),1.65
3,COc1ccc(C2Sc3ccccc3N(CCN(C)C)C(=O)C2OC(C)=O)cc1 (stereo not given),0.716

# Test: circadian clock period modulators, cell-based, LOPAC library, luminescence reporter (AID 2774; call rule not given here;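 note: values are relative to mean of DMSO wells on each plate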)
# Details: circadian reporter cells, at 7 µM, actives lie on both sides
row,SMILES,period change
1,CCCCS(=N)(=O)CCC(N)C(=O)O (stereo not given),-0.105 h (inactive)
2,Nc1nc(N)c2nc(CNc3ccc(C(=O)NC(CCC(=O)O)C(=O)O)cc3)cnc2n1 (stereo not given),-0.245 h (inactive)
3,CC1=C(C(=O)O)N2C(=O)[C@@H](NC(=O)C(N)c3ccccc3)[C@H]2SC1 (stereo not given in full),0.02 h (inactive)
4,CC1CC2C3CCC4=CC(=O)C=C[C@]4(C)[C@@]3(F)[C@@H](O)C[C@]2(C)[C@@]1(O)C(=O)CO (stereo not given in full),-0.45 h (inactive)
5,CC(C)NC[C@H](O)COc1cccc2ccccc12,0.145 h (inactive)

# Test: hESC survival regulators, cell-based (AID 493140; call rule not given here;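 note: cells exposed to compounds for four days before counting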)
# Details: human embryonic stem cell survival screen; stronger effect = higher value
row,SMILES,survival
1,OC(c1cc(C(F)(F)F)nc2c(C(F)(F)F)cccc12)C1CCCCN1 (stereo not given),3.83 (inactive)
2,CN[C@@H]1[C@H](O[C@H]2[C@H](O[C@@H]3[C@@H](O)[C@H](O)[C@@H](N=C(N)N)[C@H](O)[C@H]3N=C(N)N)O[C@@H](C)[C@]2(O)C=O)O[C@@H](CO)[C@H](O)[C@H]1O,20.6 (inactive)
3,Cc1cc2nc3c(=O)[nH]c(=O)nc-3n(CC(O)C(O)C(O)CO)c2cc1C (stereo not given),1.58 (inactive)

# Test: liver-stage malaria parasite growth inhibition, primary screen, cell-based, HepG2, luciferase luminescence, HepG2 viability (AID 624349);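 note: 100% = mean of DMSO negative control wells on the same plate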
# Details: P. berghei liver stage in HepG2, luciferase luminescence, concentration not given here; parasite load remaining: stronger effect = lower value; viability: measured here: HepG2 viability without parasites
SMILES,viability,parasite load remaining
CC[C@]1(O)CC2CN(CCc3c([nH]c4ccccc34)[C@@](C(=O)OC)(c3cc4c(cc3OC)N(C)[C@H]3[C@@](O)(C(=O)OC)[C@H](OC(C)=O)[C@]5(CC)C=CCN6CC[C@]43[C@@H]65)C2)C1 (stereo not given in full),113% and 91%,45.7% (inactive) and 54.9% (inactive)
C[C@]12CCC3c4ccc(O)cc4CCC3C1CCC2=O (stereo not given in full),75.2% and 91.3%,83.7% (inactive) and 77.8% (inactive)
OC[C@@H](O)[C@@H](O)[C@H](O)[C@@H](O)CO,97.5%,34.8% (inactive)
C=CC[C@@H]1/C=C(\C)C[C@H](C)C[C@H](OC)[C@H]2O[C@@](O)(C(=O)C(=O)N3CCCC[C@H]3C(=O)O[C@H](/C(C)=C/[C@@H]3CC[C@@H](O)[C@H](OC)C3)[C@H](C)[C@@H](O)CC1=O)[C@H](C)C[C@@H]2OC,97.1%,58.3% (inactive)
Cc1coc2c1C(=O)C(=O)c1c-2ccc2c1CCCC2(C)C,97.5%,23.1% (inactive)
Nc1nc(N)c2nc(CNc3ccc(C(=O)NC(CCC(=O)O)C(=O)O)cc3)cnc2n1 (stereo not given),70.2%,160% (inactive)
N#CC(c1ccc(Cl)cc1)c1c(Cl)cc(-n2ncc(=O)[nH]c2=O)cc1Cl (stereo not given),99%,30.6% (inactive)
CC1=C(C(=O)O)N2C(=O)[C@@H](NC(=O)C(N)c3ccccc3)[C@H]2SC1 (stereo not given in full),72.1% and 86.5%,96% (inactive) and 49.4% (inactive)
CC1CC2C3CCC4=CC(=O)C=C[C@]4(C)[C@@]3(F)[C@@H](O)C[C@]2(C)[C@@]1(O)C(=O)CO (stereo not given in full),71.5%,123% (inactive)
CC(C)(CO)[C@@H](O)C(=O)NCCC(=O)O,107% and 75%,90.7% (inactive) and 34.6% (inactive)
CC(NCCc1ccc(O)cc1)C(O)c1ccc(O)cc1 (stereo not given),69.7% and 91.3%,92.5% (inactive) and 43.7% (inactive)
CC(C)NC[C@H](O)COc1cccc2ccccc12,78.7% and 93.4% and 161%,76% (inactive) and 69.1% (inactive) and 147% (inactive)
CN[C@@H]1[C@H](O[C@H]2[C@H](O[C@@H]3[C@@H](O)[C@H](O)[C@@H](N=C(N)N)[C@H](O)[C@H]3N=C(N)N)O[C@@H](C)[C@]2(O)C=O)O[C@@H](CO)[C@H](O)[C@H]1O,118% and 97.5% and 75%,51.2% (inactive) and 45.6% (inactive) and 35.8% (inactive)

# From PubChem BioAssay
